Source: PubChem (National Center for Advancing Translational Sciences (NCATS))
A selection: hits, their analogues and other compounds. The true share with any hit is near 5.3%.
FMDV inh = foot and mouth disease virus antiviral activity; 1.2% of 410,000 active; Potency, µM (top dose mostly 57.9 µM), for the others: at the top dose activity change, negative = inhibition, usual class: inhibitors; FMDV antiviral cell-based qHTS; AID 1159524; calls by dose curve; tested in HEK293T cells; further: read-out not given here; nearly all actives have a fitted effect of over 45% in size
HCV inhibitor = HCV inhibition; Potency, µM (doses to about 41.8 µM), inactives show at the top dose activity change, negative = inhibition, usual class: inhibitors; Huh7.5.1 HCVcc-Cre infection, luciferase reporter, 44 h; 3.4% of 340,000 active; active means well fitted inhibition curve with a large enough effect; inconclusive means small, poorly fitted or top-dose-only effect, or another doubt; inactive means no such curve, though single readings can be large or run the other way
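Infectious HCVcc-Cre (~0.5 moi) was added to cells just after compound, with cells seeded 4 h earlier at 1,000 per well. Luciferase activity after 44 h culture reported infection; substrate was incubated 15 min at room temperature before reading.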
VACV Venus inh = vaccinia inhibition (Venus reporter); 0.46% of 330,000 active; Vaccinia virus Venus reporter expression, fluorescence; Potency, µM (highest dose often 36.5 µM), without a hit: at the top dose activity change, negative = inhibition, hits mostly inhibitors; calls by dose curve; tested in A549 cells; further: nearly all actives have a fitted effect of over 30% in size
LASV entry inh = inhibitors of Lassa virus binding or cell entry | Potency, µM (titrated, usually from 37.9 µM), inactives show at the highest dose activity change, negative = inhibition, most hits filed as inhibitors | 1.2% of 300,000 active | Lassa virus pseudotype entry inhibition, cell reporter; calls by dose curve; tested in HEK293 cells; further: nearly all actives have a fitted effect of over 50% in size
Marburg entry inh = inhibitors of Marburg virus binding or cell entry. Marburg virus pseudotyped entry inhibition, cell reporter. Potency, µM (highest dose often 37.8 µM), inactives show top-dose activity change, negative = inhibition, usual class: inhibitors. 1.8% of 300,000 active. AID 540276; calls by dose curve; tested in HEK293 cells
VACV mCherry inh = vaccinia inhibition (mCherry reporter); Vaccinia virus mCherry reporter infection, fluorescence; Potency, µM (titrated, usually from 36.5 µM), inactives show at the top dose activity change, negative = inhibition, most hits filed as inhibitors; 0.63% of 310,000 active; AID 720579; calls by dose curve; tested in A549 cells; further: nearly all actives have a fitted effect of over 35% in size
* hit, by the source's call; i = inactive; u = inconclusive; x = no result given; [ ] = remark or other dose. On the % scale 0 is the no-effect control and ±100 the full control effect; potency means the concentration at half of the fitted maximal effect.

SMILES	FMDV inh	HCV inhibitor	VACV Venus inh	LASV entry inh	Marburg entry inh	VACV mCherry inh
COc1cc(SC)ccc1C(=O)Nc1ccc(Br)cn1	-93%	u	x	x	x	x
Cc1ccc(C(=O)COC(=O)c2cccc(NC(=O)c3ccc([N+](=O)[O-])cc3[N+](=O)[O-])c2)cc1	u	11µM*	x	u	u	x
Fc1ccc(Nc2ncnc3ccc(-c4ccoc4)cc23)cc1	-29%	x	x	x	x	x
Cc1cc(N2CCCC2=O)cc(C)c1S(=O)(=O)NCCOc1ccc(C(C)(C)C)cc1	u	11µM*	u	12µM*	u	u
Cc1ccc(OCCOc2cccc(C=C3C(=O)NC(=O)NC3=O)c2)c(C)c1	14µM*	15%	-9%	u	u	-12%
Nc1c2ccccc2nc2ccccc12	u	5µM*	10µM*	u	u	u
COC(=O)c1ccccc1-c1cc(C)cc2c1OC(CNC(=O)c1occc1C)C2 (centres undefined)	32%	x	-13%	x	x	-4%
O=C1CCCc2oc3c(cc(NS(=O)(=O)c4ccc5c6c(cccc46)C(=O)N5)c4ccccc43)c21	-9%	u	-22%	3%[46.1 µM]	11µM*	u
CC(C)c1nn2c(=O)cc(COC(=O)CNC(=O)c3ccccc3)nc2s1	-8%	x	-8%	24%[46.1 µM]	x	7%
Cn1c(SCc2ccc(F)cc2)nc2ccc(C(=O)NCc3cccc(Cl)c3)cc21	-5%	x	-27%	x	u	u
COc1ccc(-n2c(C)cc(/C=N/Nc3nc(N4CCOCC4)nc(N4CCOCC4)n3)c2C)cc1	u	-29%	-10%	u	7.3µM*	-14%
CCC(=O)N1c2ccccc2CC1C(=O)NCc1cc(Br)ccc1OC (centres undefined)	-22%	x	3%	10%[46.1 µM]	x	-14%
COc1cc2ccccc2cc1C(=O)OCC(=O)c1c(N)n(C)c(=O)n(C)c1=O	u	-16%	-6%	1%	-11%	-10%
CCOC(=O)c1ccc(NC(=O)C2CCCN(c3ncnc4onc(C)c34)C2)cc1 (centres undefined)	0%	x	-29%	u	x	-24%
Cc1cc(N(C)Cc2ccccc2)nc(-c2ccccc2)n1	-14%	10µM*	x	2%	u	x
Cc1ccccc1Oc1nc2ccccn2c(=O)c1/C=C(\C#N)C(=O)Nc1c(C)n(C)n(-c2ccccc2)c1=O	22µM*	12%	-13%	-14%	4%	i
Cc1cccn2c(=O)c(C=O)c(Cl)nc12	32µM*	u	-14%	u	u	-15%
COc1cc2sc(C)nc2c2ccccc12	-14%	10µM*	x	x	x	x
O=C1[C@H]2[C@H]3[C@H](O)[C@H](O)C/C(=N\OC[C@@H](O)COCc4ccco4)[C@H]3CC[C@H]2C(=O)N1Cc1ccccc1	x	x	x	x	-4%[14.2 µM]	x
CCN(CC)c1nc2c(c(=O)n(C)c(=O)n2C)n1CCCc1ccccc1	-26%	-9%	x	x	x	x
O=C(NCCOc1ccccc1)c1cncc(Br)c1	62%	-8%	-17%	8%	9%	x
Nc1ccc(C(=O)OCC(=O)N2c3ccccc3Sc3ccccc32)cc1[N+](=O)[O-]	-8%	u	-20%	16µM*	21µM*	-9%
CCC1(c2ccc(Cl)cc2)NC(=O)N(Cc2ccc(C(=O)OC)cc2)C1=O (centres undefined)	u	10µM*	-7%	u	8.9µM*	i
Cc1cc(C(=O)c2ccc(Cl)cc2)c(NC(=O)CCl)s1	25µM*	u	-20%	-3%	u	u
Cc1cc(NCCCN2CCOCC2)n2ncc(-c3ccc(Cl)cc3)c2n1	28%	13µM*	x	u	-20%	x
SMILES	FMDV inh	HCV inhibitor	VACV Venus inh	LASV entry inh	Marburg entry inh	VACV mCherry inh
CCc1c(C)nc(N2CCN(c3ccc(OC)cc3)CC2)[nH]c1=O	-14%	9%	x	x	x	x
O=C(COc1ccccc1)Nc1cccc(-c2nc3cc4ccccc4cc3[nH]2)c1	12%	7.1µM*	x	u	u	x
CCOc1ccc(NC(=O)C(=O)NCC(c2cccnc2)N2CCc3ccccc32)cc1 (centres undefined)	11µM*	x	-30%	-3%[46.1 µM]	x	-28%
CCOC(=O)C1=C(C)N=C2SC=C(C)N2C1c1ccc(OC)cc1 (centres undefined)	-5%	u	-16%	u	5µM*	i
O=C(C[n+]1c(Cl)cc(Cl)c2ccccc21)c1ccccc1	x	x	-8%	x	x	-15%
COC(=O)[C@H](Cc1ccccc1)NC(=O)[C@@H](N)CC(=O)O	-6%	0.56µM*	-19%	x	x	-7%
Cc1nc(N2CCOCC2)c2cc(-c3ccccc3)sc2n1	-25%	u	-22%	u	u	-9%[1.46 µM]
CCC(=O)N(Cc1cccs1)[C@@H]1CCOC(C)(C)C1	x	x	x	x	-16%[46.1 µM]	x
Cc1oc(-c2cccc(Cl)c2)nc1CN1CCC(C(=O)NCCc2ccc(Cl)cc2)CC1	-4%	x	-11%	17%[46.1 µM]	2%[46.1 µM]	-20%
Cc1cc(=O)oc2cc(OCCCC[n+]3ccccc3)ccc12	28%	20%	-5%	12%[46.1 µM]	u	-2%
C[C@@H]1CN([C@@H](C)CO)C(=O)CCCn2nncc2CO[C@@H]1CN(C)S(=O)(=O)c1ccc(Oc2ccccc2)nc1	-14%	x	-11%	x	x	-18%
COc1ccc(NC(=O)CN(C)C(=O)c2cccc(S(=O)(=O)N3CCN(c4ccc(F)cc4)CC3)c2)cc1	u	13µM*	x	x	-1%	x
COc1ccc(NC(=O)CN(C)C(=O)c2ccccc2OCC(=O)Nc2cccc(C(F)(F)F)c2)cc1	-19%	u	-17%	-5%	-6%[46.1 µM]	-5%
C[C@H](CO)N1C[C@H](C)[C@@H](CN(C)Cc2ccc(Cl)c(Cl)c2)OCc2cnnn2CCCC1=O	-21%	x	-12%	x	x	-19%
CN(Cc1ccccc1)Cc1nc2c(c(=O)n(C)c(=O)n2C)n1Cc1ccc(F)cc1	u	-18%	x	-28%	-8%	x
O=C(NCCc1ccccc1F)c1ccc2c(c1)OCCO2	2.8µM*	4%	-3%	0.89µM*	u	-7%
O=C(COc1ccccc1-c1ccccc1)N/N=C/c1cccc2ccccc12	u	1.8µM*	u	u	u	u
CCOC(=O)C1=CC2(CC)CCCN3CCc4c(n1c1ccccc41)C32 (centres undefined)	9%[97.4 µM]	x	-4%[60.7 µM]	x	x	-6%[60.7 µM]
O=C(NCc1cccnc1)C1CCC(c2ccc(Cl)cc2)CC1 (centres undefined)	u	7.9µM*	-28%	-20%	u	u
CCCCNC(=O)c1cc2nc(-c3ccc(OC)cc3)cc(C(F)(F)F)n2n1	-9%	x	u	x	x	-10%
CC1CC(Nc2ccccc2)c2ccccc2N1C(=O)c1ccccc1F (centres undefined)	u	2%	x	x	x	x
COc1ccc(NC(=O)Cn2ncc(Cl)c(Cl)c2=O)cc1S(=O)(=O)N1CCOCC1	40µM*	8.9µM*	-15%	u	u	-2%
